Reference: PubChem BioAssay AID2708 (National Center for Advancing Translational Sciences (NCATS), 2010)
The list shows a part of the results. Records with an inconclusive call do not appear. Calls of active or inactive are those of the source. The call rests on the fitted dose curve; in most records, active means well fitted inhibition curve with a large enough effect; inconclusive means small, poorly fitted or top-dose-only effect; inactive means no such curve, though single readings can be large or run the other way. Peptide text beside a SMILES is read from it. * marks the point of attachment. Bz = O=C(c1ccccc1)*

target: ATP-dependent DNA helicase Q1 (Homo sapiens) (UniProt P46063); test: Confirmation qHTS Assay for Inhibitors of RecQ-Like Dna Helicase 1 (RECQ1); conditions: RECQ1 helicase DNA unwinding, fluorescence; series mostly up to 229 µM; activity change, negative = inhibition: at the top concentration; further: nearly all actives have a fitted effect of over 45% in size
Sequence (P46063 whole entry, looked up): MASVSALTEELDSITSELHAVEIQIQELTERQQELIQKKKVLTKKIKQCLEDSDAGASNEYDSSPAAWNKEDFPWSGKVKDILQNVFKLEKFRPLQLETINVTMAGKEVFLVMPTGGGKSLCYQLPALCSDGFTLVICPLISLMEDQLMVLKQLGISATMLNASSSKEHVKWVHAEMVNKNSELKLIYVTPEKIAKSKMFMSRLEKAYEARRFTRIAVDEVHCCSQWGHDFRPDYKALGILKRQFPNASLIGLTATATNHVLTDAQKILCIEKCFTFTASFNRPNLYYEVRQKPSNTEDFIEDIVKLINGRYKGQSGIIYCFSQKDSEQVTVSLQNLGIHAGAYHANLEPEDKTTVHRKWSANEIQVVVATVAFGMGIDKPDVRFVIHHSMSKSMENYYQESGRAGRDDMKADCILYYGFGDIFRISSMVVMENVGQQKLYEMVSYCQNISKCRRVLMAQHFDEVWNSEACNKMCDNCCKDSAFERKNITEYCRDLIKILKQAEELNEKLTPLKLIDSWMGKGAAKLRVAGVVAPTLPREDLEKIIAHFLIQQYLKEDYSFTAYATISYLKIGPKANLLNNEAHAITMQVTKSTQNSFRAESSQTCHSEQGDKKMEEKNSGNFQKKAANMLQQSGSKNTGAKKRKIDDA
Source text: Survival of cells and the faithful propagation of the genome depend on elaborate mechanisms of detecting and repairing DNA damage. Treatment of advanced cancer relies on radiation therapy or chemotherapy, which kill cancer cells by causing extensive DNA damage. It is often found, that cancer cells develop resistance to therapy through enhanced activity of DNA repair functions; this has led to an increased interest in developing drugs that interfere with DNA repair, which could sensitize cancer cells to conventional therapy.
This validation qHTS assay pertains to human RECQ1, which is important in resolving abnormal DNA structures formed during replication or homologous recombination. Shutting down the expression of RECQ1 leads to chromosomal instability and higher radiation sensitivity in cultured cells.
The validation assay was a fluorescence quenching based kinetic qHTS for RECQ1 Helicase DNA unwinding. The activity was measured as ATP-dependent separation of a 20-bp DNA duplex extended by 30-nt single-stranded tails (forked duplex). The forked DNA substrate was tagged with rhodamine fluorophore (carboxytetramethyl rhodamine, TAMRA) and BHQ-2 (Black Hole Quencher 2) dark quencher. Strand separation results in an increase in the fluorescence of TAMRA (excitation 525 nm, emission 598 nm). This substrate construct operates in a red-shifted region where very few compound library members have been noted to fluoresce (PubChem AIDs 593 and 594). An additional feature of the assay is the inclusion of 2.5 ug/ml poly (dIdC), to reduce interference by compounds such as DNA intercalators, a major source of false inhibitors.
Opher Gileadi, Structural Genomics Consortium, University of Oxford
Screening Center PI: Austin, C.P.
Screening Center: NIH Chemical Genomics Center [NCGC]
Three uL of reaction buffer (25 mM Tris-HCl (pH 8.0), 5 mM NaCl, 2 mM MgCl2, 1mM DTT, 0.01% Tween- 20, and 2.5 ug/ml poly(dI-dC), including enzyme (50 nM RECQ1T1), were dispensed into a 1536-well Greiner black assay plate via solenoid-valve based nanoliter dispensers. Compounds (23 nl each in columns 5-48) and control (23 nl each in column 2 as dose-response) were transferred via a Kalypsys pintool equipped with a 1536-pin array. The plates were incubated for 15 min at room temperature, and then 1 ul of substrates (200 nM DNA and 2 mM ATP, final concentrations) was added to start the reaction. The plate was transferred into a ViewLux high-throughput CCD imager where the reaction progress was measured in a discontinuous kinetic mode (two reads spaced 2 hours apart, with intermediate room temperature incubation of the covered assay plate) by using standard red-fluorescence optics (excitation filter 525 nm, emission filter 598 nm). Enzyme-free and vehicle (DMSO) controls were included for signal normalization.
On the % scale 0 is the no-effect control and ±100 the full control effect; potency means the concentration at half of the fitted maximal effect.

| Structure (SMILES) | activity change, negative = inhibition | Potency |
| --- | --- | --- |
| O=C(NC(Cc1c[nH]c2ccccc12)C(=O)O)/C(=C/c1ccco1)NC(=O)c1ccccc1 (configuration not stated) | 3.08% (inactive) |  |
| COc1ccc(-c2nc3c(c(SCC(=O)Nc4ccc(C(=O)O)cc4)n2)Cc2ccccc2O3)cc1 |  | 2.89 µM (active) |
| Cc1ccccc1NC(=O)CN1C(=O)N/C(=C\c2cccn2-c2cccc(C(=O)O)c2)C1=O |  | 31.6 µM (active) |
| CC1(C)OC2CC(=O)OC[C@@]23C1CC(=O)[C@]1(C)C3CC[C@@]2(C)C(c3ccoc3)OC(=O)C3O[C@@]321 (some centres not stated) | 0.401% (inactive) |  |
| CC(=O)Nc1ccc(Nc2c3ccccc3nc3ccccc23)cc1 |  | 22.4 µM (active) |
| CC(C)(O)c1ccccc1CC[C@H](SCC1(CC(=O)O)CC1)c1cccc(/C=C/c2ccc3ccc(Cl)cc3n2)c1 |  | 40.8 µM (active) |
| CC1Cc2ccccc2N1C(=O)CSc1nnc(-c2ccc(S(=O)(=O)N3CCCC3)cc2)n1C (configuration not stated) | 7.7% (inactive) |  |
| Oc1ccc(N=Cc2sc3ccccc3c2Cl)cc1 | -1.16% [at 114 µM] (inactive) |  |
| O=C(O)CCn1c(SCc2cc(=O)n3ccccc3n2)nc2ccsc2c1=O | 1.05% (inactive) |  |
| Cc1ccc(C)n1C(Cc1ccccc1)C(=O)O (configuration not stated) |  | 22.4 µM (active) |
| O=C(c1cc2c(s1)CCC2)N1CCN(c2ccccc2)CC1 |  | 39.8 µM (active) |
| COc1cc(C2C(C(=O)c3ccc(C)o3)=C(O)C(=O)N2CCc2ccccc2)ccc1O (configuration not stated) | 11.1% (inactive) |  |
| O=C(NCc1ccccc1)C1=C[C@@H](C2CCCCC2)C[C@@H](OCc2ccc(CO)cc2)O1 | -5.77% [at 114 µM] (inactive) |  |
| O=C(CCn1nnc2ccccc2c1=O)N[C@@H](Cc1c[nH]c2ccccc12)C(=O)O | 2.77% (inactive) |  |
| O=C(NC(Cc1ccccc1)C(=O)N1CCCC1C(=O)O)c1ccccc1 (stereo not drawn) (Bz-Phe-Pro-OH; configuration not given here) | 1.28% (inactive) |  |
| O=C(N/N=C/c1sc(N2CCCCC2)nc1-c1cccs1)c1cccnc1 | 4.33% [at 114 µM] (inactive) |  |
| c1ccc(CSc2nnc(-c3ccco3)c(-c3ccco3)n2)cc1 |  | 39.8 µM (active) |
